Experimental data reported in PubChem BioAssay (EPA / NIEHS).
Activity calls are given as the source filed them. The calls were made as follows: active = hit-call score of the fitted dose curve at least 0.9, where 1 is the maximum; inactive = score below 0.9.

Assay: CEETOX_H295R_CORTIC: CeeTox H295R High-throughput Steroidogenesis Assay for Corticosterone (CORTIC) (AID 2283437);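 also: corticosterone secreted into medium quantified by mass spectrometry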
Settings: actives raise or lower the signal
Description: CEETOX_H295R is a cell-based, multiplexed-readout assay that uses H295R, a human adrenal gland cell line, with measurements taken at 48 hours after chemical dosing in a 96-well plate.CEETOX_H295R_CORTIC is one of 23 assay component(s) measured or calculated from the CEETOX_H295R assay. It is designed to make measurements of hormone induction, a form of inducible reporter, as detected with absorbance signals by HPLC-MS-MS technology.Data from the assay component CEETOX_H295R_CORTIC was analyzed into 1 assay endpoint. This assay endpoint, CEETOX_H295R_CORTIC, was analyzed with bidirectional fitting relative to DMSO as the negative control and baseline of activity. Using a type of inducible reporter, gain or loss-of-signal activity using HPLC-MS-MS was used to understand synthesis of Corticosterone in H295R cell line at 48hr of chemical exposure. To generalize the intended target to other relatable targets, this assay endpoint is annotated to the steroid hormone intended target family, where the subfamily is glucocorticoids.
Cell culture and media preparation procedures were conducted in accordance with OECD Test No. 456 guidelines, with minor modifications. H295R cells (ATCC CRL-2128) were expanded for 5 passages and frozen in batches in liquid nitrogen. Prior to the steroidogenesis assay, H295R cells were thawed and passed at least 4 times. The maximum passage was 10. Cells were maintained in a 1:1 mixture of DMEM/F12 supplemented with 5ml/L ITS+ Premix (BD Bioscience) and 12.5 ml/L Nu-Serum (BD Bioscience). After seeding cells into 96-well plates at 50-60% confluency, cells were allowed to adhere overnight. Prior to chemical testing, culture medium was replaced with 175 uL medium containing 10 uM forskolin to stimulate steroidogenesis for 48 hours. Following prestimulation, forskolin medium was replaced with medium containing test chemical solubilized in DMSO (ensuring a final concentration of 0.1% DMSO). Test chemicals were incubated for 48 hours, then the medium was removed and split into 2 vials containing approximately 75uL each, and stored at -80 C prior to hormone analysis. For steroid quantification, media samples were shipped to OpAns, LLC (Durham, NC) on dry ice, and samples were thawed to room temperature prior to liquid-liquid extraction. Steroid hormones were extracted from media samples using methyl tertbutyl ether (MTBE). An extra derivatization with dansyl chloride was included for estrogen (estrone and estradiol) detection only. Steroid hormones were separated by HPLC, eluted using a reverse phase C18 gradient with electrospray positive ionization, followed by quantification by tandem mass spectrometry (MS/MS). Data were acquired on a MassHunter Workstation Acquisition version B03.01 (Agilent Technologies, Inc.) and processed using MassHunter Quantitative Analysis for QQQ. Accuracy was determined for each hormone analyte from 3 standards to determine upper and lower limits of quantification (ULOQ and LLOQ, respectively) using a 7-point standard curve. Precision and accuracy of the extraction and quantification methods were calculated as the percent relative standard deviation (%RSD) of the spiked standards and percent spiked standard recovered, respectively. […] Test medium was removed following chemical exposure, and cell viability was evaluated in the same wells by MTT. MTT procedures were as follows: after removal of test medium, 500 uL of 0.5 mg/ml of 3-[4,5-dimethylthiazol-2-y]2,5-diphenyltetrazoliumbromide solution was added to the cells. Following a 4-hour incubation at 37 C and 5% CO2 to allow formazan-crystal formation, the MTT solution was removed and blue formazan salt crystals were solubilized using 500uL anhydrous isopropanol with shaking for 20 minutes. Absorbance was read at 570 and 650nm using a Packard Fusion microplate reader. Background correction of absorbance units was used to determine percent change relative to controls. […]

Compound	outcome	AC50
CC(C)c1cccc(O)c1	inactive	–
CC1COc2ccccc2N1C(=O)C(Cl)Cl (stereo not given)	–	9.46 µM (active)
O=C(O)C[C@H](O)C[C@H](O)/C=C/c1c(C2CC2)nc2ccccc2c1-c1ccc(F)cc1	–	0.0418 µM (active)
COc1cc2ncnc(Nc3cccc(Cl)c3)c2cc1OC	inactive	–
O=c1cc(-c2ccccc2)oc2cc(O)cc(O)c12	–	5.66 µM (active)
Nc1cc([N+](=O)[O-])ccc1Cl	inactive	–
NC(=O)Nc1ccc(Cl)cc1	–	27.6 µM (active)
Cc1cccc(C)c1C	inactive	–
Cc1ccc2n[nH]nc2c1	inactive	–
C=CCOc1nc(OCC=C)nc(OCC=C)n1	–	31.7 µM (active)
CC1(C)[C@H](C(=O)OCc2cccc(Oc3ccccc3)c2)[C@@H]1C=C(Cl)Cl	inactive	–
C=CC(C)(C)O	inactive	–
O=C(O)c1ccc([N+](=O)[O-])cc1	inactive	–
Nc1ccc(F)c([N+](=O)[O-])c1	inactive	–
C#C[C@]1(O)CC[C@H]2[C@@H]3CCC4=Cc5oncc5C[C@]4(C)[C@H]3CC[C@@]21C	–	14.5 µM (active)
